GDH-TPI counter: counter-screen for M. tuberculosis FBA inhibitors: GDH-TPI coupled enzymes | GDH-TPI coupled enzyme counterscreen, NADH absorbance | inhibition, % at 4.8 µM | hit rate 1.2% among 360,000 | AID 588335; in the data active means inhibition above about 30%
SARS 3CLpro inh-1: SARS-CoV 3CLpro protease inhibition; P0C6X7; recombinant SARS-CoV 3CLpro, quenched FRET peptide cleavage; inhibition, % at 6 µM; hit rate 0.14% among 290,000; AID 1706; in the data active means inhibition above about 12%
FadD28 FP inh: inhibitors of Mycobacterium tuberculosis FadD28 bisubstrate binding. inhibition, % at 12.5 µM. FadD28 bisubstrate probe binding, fluorescence polarization. hit rate 0.22% among 360,000; in the data active means inhibition above about 8.5%, passing the limit was not always enough; inconclusive means no clear call, values can overlap the other calls
Mtb FBA inh: inhibitors of M. tuberculosis fructose-bisphosphate aldolase. inhibition, % at 1 µM. purified M. tuberculosis FBA, fluorescence read-out. hit rate 2.3% among 360,000. AID 588726; in the data active means inhibition above about 27%
Target sequence (P9WQA3 whole entry, looked up): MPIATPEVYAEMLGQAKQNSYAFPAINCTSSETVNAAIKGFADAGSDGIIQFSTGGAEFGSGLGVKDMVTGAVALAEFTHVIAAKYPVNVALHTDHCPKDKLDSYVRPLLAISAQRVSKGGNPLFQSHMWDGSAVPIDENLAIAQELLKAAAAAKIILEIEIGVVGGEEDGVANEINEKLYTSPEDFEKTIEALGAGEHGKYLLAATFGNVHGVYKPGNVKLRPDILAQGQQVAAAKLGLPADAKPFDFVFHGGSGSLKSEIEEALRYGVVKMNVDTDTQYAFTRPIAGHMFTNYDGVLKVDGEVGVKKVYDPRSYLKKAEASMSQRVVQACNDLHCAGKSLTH
BioA inh: BioA (M. tuberculosis) enzyme inhibition. purified M. tuberculosis BioA enzyme, plate reader. inhibition, % at 9.99 µM. hit rate 0.096% among 360,000. AID 602481; in the data active means inhibition above about 40%; inconclusive means no clear call, values can overlap the other calls
SARS 3CLpro inh-2: SARS 3CLpro inhibition, confirmation assay; QFRET protease activity assay; hit rate 36% among 380; inhibition, % at 6 µM; shares compounds with SARS 3CLpro inh-1; in the data active means inhibition above about 13%
Numbers stand for hits; n = inactive; u = inconclusive; x = not tested or not shown; + = active, no number. Only some compounds are listed: those with a hit (about 3.1% of all), similar ones and a draw of the others.

SMILES	GDH-TPI counter	SARS 3CLpro inh-1	FadD28 FP inh	Mtb FBA inh	BioA inh	SARS 3CLpro inh-2
CCCCOc1ccc(CONS(=O)(=O)c2ccc(NC(C)=O)cc2)cc1Cl	n	19.3	n	n	x	n
CC(C)(C)C1CCc2onc(C(=O)Nc3cccnc3)c2C1 (stereo not given)	n	13.6	n	n	n	n
CCN(c1ccc(OC)cc1)S(=O)(=O)c1nnc(NC(=O)COc2ccc(C)cc2)s1	n	12.6	n	n	n	n
CC=Cc1ccc2n(c1=O)C[C@H]1[C@H](CO)[C@@H](C(=O)NCc3ccc(F)cc3)[C@@H]2N1CCC (mixture of isomers)	x	x	x	x	n	x
N#C/C(=C(/O)c1ccc(Br)s1)c1nc2ccccc2[nH]1	n	n	n	n	n	x
Cc1nnc(SC(=O)N2c3ccccc3Sc3ccccc32)s1	n	23.6	n	n	n	38.4
CC(C)Oc1ccc(C(=O)O)cc1	n	n	n	n	n	x
Cc1ccccc1-n1nc2c(c1NC(=O)/C=C\c1ccc3c(c1)OCO3)CSC2	32	n	n	n	n	x
COc1ccc(CN(C)C[C@H]2Oc3c(NS(=O)(=O)c4cccs4)cccc3C(=O)N([C@@H](C)CO)C[C@H]2C)cc1	x	x	x	x	n	x
COc1ccccc1-c1cccc2nccn12	n	x	n	128	n	x
COc1ccc(NC(=O)c2ccc(NC(=O)c3cccs3)cc2)cc1	n	n	n	n	n	x
CN(C(=O)C1CCOC1)c1nnc(-c2ccncc2)s1 (stereo not given)	n	n	n	n	n	x
O=C(NCCc1ccccc1)C(=O)NCC1OCCN1S(=O)(=O)c1ccc2c(c1)OCCO2 (stereo not given)	n	14.8	n	n	n	n
CCCN(C)C[C@@H]1Oc2cc(C#CC(C)(C)O)ccc2S(=O)(=O)N([C@@H](C)CO)C[C@@H]1C	x	x	x	x	n	x
Cc1ccc(C)c(S(=O)(=O)N2CCN(C(=O)c3ccc(N4CCCC4)c([N+](=O)[O-])c3)CC2)c1	n	12.8	n	n	n	n
O=C(/C=C/c1ccc(OC(F)F)cc1)Nc1cccc(S(=O)(=O)NC2=NCCCCC2)c1	n	n	n	n	n	x
O=C(Nc1ccccc1F)N[C@@H]1CC[C@H](CCNS(=O)(=O)c2ccc(F)cc2)O[C@@H]1CO	x	x	x	x	n	x
O=C(Oc1ccc2cccc(OC(=O)N3CCOCC3)c2c1)N1CCOCC1	n	12.6	n	n	n	n
O=C(CN1CCSCC1)N1CCc2[nH]c3ccc(Br)cc3c2C1	x	21.9	x	x	x	75.2
COc1cc(OC)c(C(=O)/C=C/c2ccc(OCc3ccccc3)c(OC)c2)c(OC)c1	n	n	n	n	n	x
CO[C@H]1CN(C)C(=O)c2ccc(NC(=O)C3CCCCC3)cc2OC[C@@H](C)N(C(=O)c2ccccc2)C[C@H]1C	x	x	x	x	n	x
O=C(O)c1ccc(CN(Cc2ccccc2)S(=O)(=O)c2ccc(Cl)cc2)cc1	n	12.7	n	n	x	n
COc1ccc(S(=O)(=O)Nc2ccc(F)cc2)cc1N(C)S(=O)(=O)c1ccc(Cl)cc1	n	17.0	n	n	n	n
CC(C)C#Cc1cnc2c(c1)C(=O)N([C@@H](C)CO)C[C@@H](C)[C@H](CN(C)C(=O)Nc1ccc(F)cc1)O2	x	x	x	x	n	x
COc1ccc(-c2cc(=O)oc3c(C)c(OCC(=O)N[C@@H](Cc4ccc(O)cc4)C(=O)O)ccc23)cc1	n	n	n	n	n	x
SMILES	GDH-TPI counter	SARS 3CLpro inh-1	FadD28 FP inh	Mtb FBA inh	BioA inh	SARS 3CLpro inh-2
C[C@@H]1CN([C@H](C)CO)C(=O)Cc2cc(NC(=O)Nc3ccc(C(F)(F)F)cc3)ccc2O[C@@H]1CN(C)S(C)(=O)=O	x	x	x	x	n	x
O=C(O)c1cc(C(=O)O)cc(-c2ccc(/C=c3/sc4nc5ccccc5n4c3=O)o2)c1	x	n	x	x	x	x
COc1ccc(S(=O)(=O)Nc2cccc3c2O[C@@H](CN(C)S(=O)(=O)c2ccc(F)cc2)[C@@H](C)CN([C@H](C)CO)C3=O)cc1	x	x	x	x	n	x
CC1CC(=O)NN=C1c1cccs1 (stereo not given)	n	n	n	n	n	x
N#Cc1c(-c2ccccc2)cc(-c2ccccc2)[nH]c1=O	n	n	n	n	n	x
CN(C)S(=O)(=O)c1cccc(NC(=S)N/N=C/c2cc(Br)ccc2O)c1	n	15.3	n	n	n	n
CC(C)C[C@H](NC(=O)c1[nH]cnc1C(=O)N[C@@H](Cc1ccccc1)C(=O)OCc1ccccc1)C(=O)OC(C)(C)C	n	13.3	n	n	n	n
CC(=O)N(C)c1ccc(NS(=O)(=O)c2cc(Cl)ccc2Cl)cc1	n	13.5	n	n	n	n
C[C@H](CO)N1C[C@H](C)[C@@H](CN(C)C(=O)CCCN(C)C)OCCCC[C@H](C)Oc2ccc(NC(=O)CCCN(C)C)cc2C1=O	x	x	x	x	n	x
Cc1sc(NC(=O)CCl)c(C(=O)c2ccccc2)c1C	n	14.5	n	n	n	35.6
COC(=O)c1cc2c(=O)n3ccccc3nc2n(C(C)C)c1=N	x	n	x	x	x	x
CCCC(=O)Nc1cc(-c2cn3cccnc3n2)ccc1OC	n	n	n	n	n	x
Cc1cc(-c2nc3cc(F)ccc3s2)ccc1N	38.1	x	n	x	x	x
CCN(CC)c1cc(C)c(C#N)c2nc3ccccc3n12	n	n	n	n	n	x
COc1cc(OC)c(OC)cc1/C=C1\Oc2cc(OCC(=O)N3Cc4ccccc4C[C@H]3C(=O)O)ccc2C1=O	n	12.5	11.8	n	n	n
CNC(=O)N(O)C1N(/N=C/c2cccs2)C(=S)SC1(C)C (stereo not given)	n	12.6	n	n	x	n
CCC(C)NC(=O)c1cn(CC)c2cc(N3CCN(C(=O)c4ccco4)CC3)c(F)cc2c1=O (stereo not given)	n	n	n	54.3	n	x
COc1ccc(NC(=O)c2ccc3c(=O)n(-c4ccc(OC)cc4OC)c(=S)[nH]c3c2)cc1	n	13.6	n	n	x	n
COCCNC(=O)C[C@@H]1CC[C@@H]2[C@H](COC[C@@H](O)CN2C(=O)Nc2ccccc2OC)O1	x	x	x	x	n	x
Cc1oc(/N=C/c2ccccc2O)c(C#N)c1C	n	n	n	n	n	x
O=C(c1cncc(Br)c1)N1CCN(S(=O)(=O)c2ccccc2C(F)(F)F)CC1	n	17.1	n	n	x	n
O=C(O)c1ccc2ncsc2c1	n	16.5	n	n	x	37.7
CC(C)C[C@H](NC(=O)c1nc[nH]c1C(=O)NCc1ccc(CNC(=O)OC(C)(C)C)cc1)C(=O)OC(C)(C)C	n	13.9	n	n	n	13.0
CO[C@@H](C(=O)N(C)C[C@@H]1OCc2ccccc2-c2ccccc2C(=O)N([C@@H](C)CO)C[C@H]1C)c1ccccc1	x	x	x	x	n	x
Cc1ccc(-c2cnc3c(c2)C(=O)N([C@@H](C)CO)C[C@@H](C)[C@@H](CN(C)C(=O)c2cccnc2)O3)cc1	x	x	x	x	n	x
Cc1cc(C)c(S(=O)(=O)/N=C2\C=C(Nc3ccc(C(=O)O)cc3)C(=O)c3ccccc32)c(C)c1	n	12.6	u	n	n	n
O=C(Nc1c2c(nn1-c1cccc(Cl)c1)CS(=O)(=O)C2)c1ccc2c(c1)OCO2	n	12.6	n	n	n	n
C=CCNC(=O)[C@H]1[C@@H]2C(=O)O[C@@H](c3ccccc3)[C@@H](c3ccccc3)N2[C@@H](c2ccc(O)cc2)[C@]12C(=O)N(C(=O)OCCOC)c1ccc(C#CC3(O)CCCCCC3)cc12	x	x	x	x	n	x
O=C(NCc1ccc(F)cc1)c1ccc(S(=O)(=O)Nc2cccc(C(F)(F)F)c2)cc1	n	17.6	n	n	n	n

Screens deposited in PubChem BioAssay by several laboratories.
